# In the library only some 1.4% were active in any assay of this set; here they are far more common.
# Bim-Bcl-B = inhibitors of Bim-Bcl-B interaction, human | Q9HD36 | inhibition, % at 10 µM | 190,000 compounds, 0.073% hits | bead-based flow cytometry, Bim peptide-Bcl-B binding;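 note: 0% = tracer peptide without compound and 100% = reference inhibitor peptide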
# Bim-Bcl-2 = inhibitors of Bim-Bcl-2 interaction, human; Bead-based flow cytometry, Bim peptide-Bcl-2 binding; AID 950; inhibition, % at 10 µM; P10415; 190,000 compounds, 0.06% hits; in the data active = inhibition above about 40%;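 note: 0% = no compound wells with probe peptide and 100% = reference peptide inhibitor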
# Bcl-W Bim block = inhibitors of Bim-Bcl-W interaction, human; inhibition, % at 10 µM; 190,000 compounds, 0.02% hits; bead-based flow cytometry, Bim peptide-Bcl-W binding; AID 952;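 note: 0% = bound tracer without compound and 100% = peptide blocker; higher means less fluorescent Bim peptide bound to Bcl-W beads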
# Bcl-XL Bim block = inhibitors of Bim-Bcl-XL interaction, human. Q07817. Bim peptide-Bcl-XL binding, bead flow cytometry, fluorescence. inhibition, % at 10 µM. 190,000 compounds, 0.04% hits
# Target sequence (Q07817 whole entry, looked up): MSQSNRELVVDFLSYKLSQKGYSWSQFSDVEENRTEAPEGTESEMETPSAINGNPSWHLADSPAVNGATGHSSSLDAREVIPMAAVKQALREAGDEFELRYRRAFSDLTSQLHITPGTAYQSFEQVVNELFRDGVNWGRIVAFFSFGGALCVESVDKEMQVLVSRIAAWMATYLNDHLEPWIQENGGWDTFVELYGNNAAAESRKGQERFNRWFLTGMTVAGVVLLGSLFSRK
# Wee1 degr inh = inhibitors of human Wee1 degradation; P30291; HeLa Luc-Wee1K328M stability, luciferase luminescence; 100% = proteasome inhibitor MG132 effect; reporter increase, % at 5 µM; 220,000 compounds, 1.2% hits; AID 1321;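 active = activation above the mean of all tested compounds plus 3 SD, set per screening run, cut at about 8.8% in these data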;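 note: cells exposed to compound for 20 h before luminescence read; 0% = DMSO alone and 100% = MG132 at 30 µM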
# Bfl-1 Bim block = inhibitors of Bim-Bfl-1 interaction, human | 190,000 compounds, 0.12% hits | Bead-based flow cytometry, Bim-Bfl-1 binding inhibition | Q16548 | inhibition, % at 10 µM;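 note: 0% = wells without compound plus tracer and 100% = blocker peptide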
# Target sequence (Q16548 whole entry, looked up): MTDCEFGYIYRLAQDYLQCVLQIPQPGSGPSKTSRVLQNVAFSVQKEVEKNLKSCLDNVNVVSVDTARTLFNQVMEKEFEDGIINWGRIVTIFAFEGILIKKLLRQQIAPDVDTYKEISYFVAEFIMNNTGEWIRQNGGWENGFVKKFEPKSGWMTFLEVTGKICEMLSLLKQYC
# The depositor's hits bear a star; nt = not tested or not shown. Cut-off read from the data, not from the text of the source, unless noted: active = inhibition above about 40%.
SMILES,Bim-Bcl-B,Bim-Bcl-2,Bcl-W Bim block,Bcl-XL Bim block,Wee1 degr inh,Bfl-1 Bim block
COc1ccc(O)c(-c2cc(-c3cccs3)[nH]n2)c1,0,-1,-1,-3,0,0
O=C(c1cc(C(=O)c2ccco2)cc(C(=O)c2ccco2)c1)c1ccco1,-13,-2,-3,-5,11*,3
NC(=O)CSc1nnc(Cn2cnc3ccccc32)o1,-2,10,36,16,0,65*
O=C(O)CCn1cc(/C=C2/NC(=S)N(c3ccccc3)C2=O)c(-c2ccccc2)n1,-6,2,0,0,-2,0
Cn1cc(Br)c(-c2cccc(NC(=O)CCC(=O)O)c2)n1,nt,nt,nt,nt,2,nt
Nc1c(C(=O)N/N=C/c2ccc(Cl)cc2)cnn1-c1ccccc1,nt,nt,nt,nt,-2,nt
O=C(CNC(=O)c1ccccc1F)Nc1ccccc1C(F)(F)F,-4,1,0,0,1,-3
O=C(NC(=S)N1CCN(C/C=C/c2ccccc2)CC1)c1ccco1,-4,0,-3,-4,9.6*,-2
Cc1occc1C(=O)NC(C)CCc1ccccc1 (stereo not drawn),-10,-10,-1,-4,1,-8
NC(=O)C1(C(N)=O)OC1c1ccc(Cl)c(Cl)c1 (stereo not drawn),nt,nt,nt,nt,-2,nt
CCO[C@@H]1OC(C(=O)Nc2ccccc2)=C[C@H](c2coc3ccccc3c2=O)[C@H]1CCCO,1,-6,0,-2,0,2
CC(=O)N1N=C(c2cccs2)CC1c1cc2cc(C)ccc2nc1Cl (stereo not drawn),nt,nt,nt,nt,0,nt
Cc1ccc(-n2nc(-c3ccc(OC(F)(F)F)cc3)cc2N)cc1C,nt,nt,nt,nt,1,nt
Cc1ccc(C(=O)Nc2ccon2)cc1S(=O)(=O)N1CCCCCC1,-4,-4,-4,-8,1,-5
CCOc1cc(S(=O)(=O)Nc2ccccn2)ccc1F,nt,89*,22,28,0,nt
Nc1[nH]c(N=NC(=O)c2ccc(Cl)cc2)c2ccccc12,-14,-12,-9,-11,-1,-16
COc1cccc(OCc2nc3ccccc3[nH]2)c1,-5,-8,2,-1,11*,-8
CC(C)CN1CCNC(=O)C1CC(=O)NCCCN1CCCc2ccccc21 (stereo not drawn),0,0,1,-1,3,0
O=C(Nc1nc(COc2ccccc2)cs1)C1CCC1,-32,-21,-24,-25,9.3*,-24
CN1CCN(C(=S)c2cn(Cc3ccc(F)cc3)c3ccccc23)CC1,-2,-3,0,-4,9.2*,-3
CC(=O)c1sc(N/N=C\c2ccccc2O)nc1C,-8,0,-2,0,-1,-4
Cc1ccc(-c2nnc(Cc3ccc(Cl)cc3)o2)cc1,87*,92*,35,28,2,67*
CNc1ccc(Br)cc(C(=O)/C=C/c2cc(OC)ccc2OC)c1=O,-21,25,22,26,1,42*
O=C(COS(=O)c1ccccc1)Nc1cc(Cl)ccc1N1CCOCC1 (stereo not drawn),-4,0,-4,-1,9.0*,-6
O=C1NCCN1C(=O)c1ccccc1F,-7,-12,-1,-6,2,-18
SMILES,Bim-Bcl-B,Bim-Bcl-2,Bcl-W Bim block,Bcl-XL Bim block,Wee1 degr inh,Bfl-1 Bim block
CCOc1ccc(/C=N/NC(=O)c2[nH]ncc2Br)c(O)c1,-1,-6,0,-3,3,-5
CCOC(=O)N1CCN(c2ccccc2O)CC1,-6,-9,0,-10,1,-9
CCc1ccccc1NC(=O)CSc1nnc(Cn2cnc3ccccc32)o1,-7,-2,-3,-4,0,0
O=C(CN1C2=NCCN2c2ccccc21)c1ccc(Br)s1,-11,-8,0,-5,1,-1
Cc1cc(C(=O)OCC(=O)Nc2cccc(S(=O)(=O)N(C)C)c2)c2ccccc2n1,-1,-1,1,0,11*,-3
Cc1ccc(N2Cc3ccccc3C2=S)cc1,-4,-4,0,0,10*,-2
Cc1c(N2C(=O)c3ccc(F)cc3C2=O)c(=O)n(-c2ccccc2)n1C,-4,0,-3,-4,9.6*,-3
Cn1c(=O)c(=O)n(C)c2cc(S(=O)(=O)N3CCOCC3)ccc21,-8,-3,-1,-5,12*,-2
CC1(C)Cc2ccccc2-c2n[nH]c(=S)n21,-16,-6,0,8,9.5*,-8
CN(C)CCC(c1ccc(Cl)cc1)c1ccccn1 (stereo not drawn),-2,-1,-3,-3,-1,-1
Cc1cc(C)n2nc(C(=O)Nc3cccc(S(=O)(=O)N4CCCC4)c3)nc2n1,nt,nt,nt,nt,1,nt
CC1CCCN(S(=O)(=O)c2ccc(S(=O)(=O)NC(C)c3cccs3)cc2)C1 (stereo not drawn),-3,-2,-3,-3,-1,-3
C=C1c2cccc(O)c2C(O)=C2C(=O)[C@]3(O)C(O)=C(C(N)=O)C(=O)[C@@H](N(C)C)[C@@H]3[C@@H](O)[C@H]12,1,-1,-7,-8,-1,0
Nc1c(C(=O)c2ccccc2)sc2nsc(SCCN3CCOCC3)c12,nt,nt,nt,nt,-3,nt
Cc1ccc(C)c(NC(=O)C(=O)NCc2ccccn2)c1,27,34,33,46*,4,49*
Cc1ccc(C)c(-n2cc(CN3CCCN(C=O)CC3)c(-c3ccccc3)n2)c1,-9,-3,-4,-8,4,-5
COCCNC(=O)c1ccccc1NC(=O)c1ccccc1SC,-5,0,-3,-2,0,0
COc1cc(C2Nc3cccc4cccc(c34)N2)ccc1OC(C)=O,-1,16,34,5,2,43*
O=C(N(c1ccccc1)c1ccccc1)N(c1ccccc1)c1ccccc1,nt,nt,nt,nt,0,nt
O=C1CC(c2ccccc2)=NN1c1nc(-c2ccccc2)cs1,-3,-3,1,0,11*,-7
C/C(=N/NC(=O)CNS(=O)(=O)c1ccc(C)cc1)c1cccc([N+](=O)[O-])c1,-2,-4,0,-1,-3,-6
CCOC(=O)N/N=C/C=C/c1ccccc1[N+](=O)[O-],-4,-6,0,-2,9.2*,-8
CCOc1ccc(CC(=O)Nc2ccc(NC(=O)c3ccco3)cc2)cc1OCC,-3,-1,0,-1,1,-1
CCN(C(=O)COC(=O)c1cc(-c2ccccc2)nn1-c1ccccc1)C1CCS(=O)(=O)C1 (stereo not drawn),0,-1,0,0,10*,-4
CCC(=O)O[C@]1(C(=O)CCl)[C@@H](C)C[C@H]2[C@@H]3CCC4=CC(=O)C=C[C@]4(C)[C@@]3(F)[C@@H](O)C[C@@]21C,-7,1,-1,-4,9.3*,-3
COc1cccc(NC(=O)CN(C)CC(=O)Nc2ccc(Br)cc2)c1,-4,-3,-5,-2,1,-5
CCCNC(=O)Nc1nc2ccccc2s1,nt,nt,nt,nt,9.2*,nt
CC/C(=N\NC(=O)c1csc(C)c1C)c1cccs1,-4,0,1,-3,-1,-11

# Bioassay records deposited in PubChem BioAssay by several laboratories.
